Results published in the antibiotic and cytotoxicity screens of Wong et al. (2023).
Screen size: about 39,000 compounds; about 1,500 (3.8%) were called active. What follows is part of a selection rich in actives, with near analogues and random picks from the rest.

The molecules below were run on HSkMC (human skeletal muscle cells) (assay: cytotoxicity call (relative viability < 0.9)). Conditions: 10 µM.
`COc1cccc(S(=O)(=O)Nc2ccc3c(c2)[C@@H]2C[C@H](CC(=O)NCc4ccccc4F)O[C@H](CO)[C@@H]2O3)c1` was tested, and the cytotoxicity call was “inactive”.
With `C[C@@H]1CN([C@@H](C)CO)S(=O)(=O)c2ccc(C#Cc3ccccc3)cc2O[C@@H]1CN(C)C(=O)CN(C)C` the cytotoxicity call was “inactive”.
With `C[C@H](CO)N1C[C@H](C)[C@@H](CN(C)S(=O)(=O)c2ccc(F)cc2)Oc2ccc(NC(=O)C3CC3)cc2CC1=O` the cytotoxicity call was “inactive”.
With `C[C@@H]1CN([C@H](C)CO)C(=O)c2cccc(NC(=O)Nc3ccc(C(F)(F)F)cc3)c2O[C@@H]1CN(C)Cc1ccc(Oc2ccccc2)cc1` the cytotoxicity call was “active”.
In the case of `C[C@H]1CN([C@@H](C)CO)C(=O)c2cccc(NC(=O)Nc3ccccc3)c2O[C@H]1CN(C)Cc1ccc(C(F)(F)F)cc1`, the cytotoxicity call is reported as “inactive”.
For `O=C1O[C@@H](c2ccccc2)[C@@H](c2ccccc2)N2[C@@H](c3ccc(O)cc3)[C@]3(C(=O)Nc4ccccc43)[C@@H](C(=O)N3CCCCCCC3)[C@H]12`, the cytotoxicity call was “inactive”.
In the case of `COc1ccc(S(=O)(=O)N(C)C[C@H]2Oc3c(NC(=O)Nc4c(C)noc4C)cccc3C(=O)N([C@@H](C)CO)C[C@@H]2C)cc1`, the cytotoxicity call is reported as “inactive”.
For `C[C@@H]1CN([C@H](C)CO)C(=O)Cc2cc(NC(=O)c3ccncc3)ccc2O[C@@H]1CN(C)Cc1ccc(C(=O)O)cc1`, the cytotoxicity call was “inactive”.
With `C[C@H](CO)N1C[C@H](C)[C@@H](CN(C)Cc2ccc(Cl)c(Cl)c2)Oc2ccc(NS(=O)(=O)c3ccc(Cl)cc3)cc2CC1=O` the cytotoxicity call was “inactive”.
For `Cc1cc(C)c(-c2ccc(NC(=O)[C@H](Cc3ccc(C(=O)NCCS(=O)(=O)O)cc3)c3ccc(-c4ccc(C(C)(C)C)cc4)cc3)cc2)c(C)c1`, the cytotoxicity call was “active”.
`COc1ccc2c3c([nH]c2c1)[C@H](CO)N(Cc1ccccc1)C[C@]13CCN(CC1)C(=O)Nc1cccc(c1)F` was tested, and the cytotoxicity call was “inactive”.
For `C[C@@H]1CN([C@@H](C)CO)C(=O)c2cc(NC(=O)Nc3ccc(C(F)(F)F)cc3)ccc2O[C@H]1CN(C)S(=O)(=O)c1ccc(Cl)cc1`, the cytotoxicity call was “inactive”.
`C[C@@H]1CN([C@@H](C)CO)C(=O)c2cc(C#Cc3ccccn3)cnc2O[C@H]1CN(C)C(=O)CCN1CCCCC1` was tested, and the cytotoxicity call was “inactive”.
For `C[C@@H]1CN([C@@H](C)CO)C(=O)c2cc(NC(=O)Nc3cccc4ccccc34)ccc2O[C@@H](C)CCCCO[C@@H]1CN(C)C(=O)C1CCCCC1`, the cytotoxicity call was “active”.
For `CSCC[C@H](NC(=O)[C@H](Cc1c[nH]c2ccccc12)NC(=O)CNC(=O)[C@@H](NC(=O)[C@H](Cc1ccc(OS(=O)(=O)O)cc1)NC(=O)[C@H](CC(=O)O)NC(=O)[C@H](CCC(N)=O)NC(=O)[C@@H]1CCC(=O)N1)[C@@H](C)O)C(=O)N[C@@H](CC(=O)O)C(=O)N[C@@H](Cc1ccccc1)C(N)=O`, the cytotoxicity call was “inactive”.
For `CCCCOCCOc1ccc(-c2ccc3c(c2)/C=C(/C(=O)Nc2ccc([S@@](=O)Cc4cncn4CCC)cc2)CCCN3CC(C)C)cc1`, the cytotoxicity call was “active”.
For `CC1(C)[C@H](C(N)=O)CC[C@@]1(C)C(=O)O`, the cytotoxicity call was “inactive”.
In the case of `C[C@H](CO)N1C[C@H](C)[C@H](CN(C)C(=O)Nc2ccc(C(F)(F)F)cc2)Oc2ccc(NS(C)(=O)=O)cc2C1=O`, the cytotoxicity call is reported as “inactive”.
